Ba/F3 V617F tox: loss of viability in JAK2V617F-driven Ba/F3 cells. inhibition, % at 5.6 µM. Ba/F3 EpoR-JAK2V617F viability, ATP luminescence. 220,000 compounds, 1.1% hits;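 active = inhibition above the campaign mean plus 3 SD over all tested compounds, cut at about 24% in these data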;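 also: cytokine-independent growth of Ba/F3 cells driven by EpoR plus mutant JAK2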
IEC-6 cytotox: counter-screen for KLF5 inhibitors: cytotoxicity in IEC-6 cells | IEC-6 cytotoxicity, luminescence viability | inhibition, % at 5 µM | 290,000 compounds, 0.78% hits; in the data active = inhibition above about 22%
KLF5 inh: kruppel-like factor 5 inhibition; DLD-1 KLF5 promoter-luciferase reporter, luminescence; inhibition, % at 5 µM; 290,000 compounds, 0.23% hits; AID 1700;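 active = inhibition above a per-plate limit of that plate's mean compound inhibition plus 3 SD, cut at about 60% in these data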;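 also: higher means less KLF5 promoter-driven luciferase light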
DNA FID counter: displaces DNA intercalator in HCV helicase counter-screen. DNA fluorescent intercalator displacement, fluorescence. inhibition, % at 7.9 µM. 290,000 compounds, 0.17% hits. AID 1845; in the data active = inhibition above about 37%;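 also: higher means more ethidium bromide displaced from hairpin DNA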
BaF3 parental: parental Ba/F3 viability inhibition as JAK2V617F counter-screen; inhibition, % at 5.6 µM; CellTiter-Glo ATP luminescence; 220,000 compounds, 1.1% hits;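 active = inhibition above a per-campaign cutoff, the mean inhibition of all tested compounds plus 3 SD, cut at about 27% in these data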
GPR7 antagonist: antagonists of human GPR7 (neuropeptides B/W receptor 1); AID 1861; 290,000 compounds, 1.1% hits; GPR7-expressing cells, fluorescence antagonist assay; inhibition, % at 4.4 µM; P48145; in the data active = inhibition above about 16%, passing the limit was not always enough;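 also: cells stimulated with the agonist NPW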
Target sequence (P48145 whole entry, looked up): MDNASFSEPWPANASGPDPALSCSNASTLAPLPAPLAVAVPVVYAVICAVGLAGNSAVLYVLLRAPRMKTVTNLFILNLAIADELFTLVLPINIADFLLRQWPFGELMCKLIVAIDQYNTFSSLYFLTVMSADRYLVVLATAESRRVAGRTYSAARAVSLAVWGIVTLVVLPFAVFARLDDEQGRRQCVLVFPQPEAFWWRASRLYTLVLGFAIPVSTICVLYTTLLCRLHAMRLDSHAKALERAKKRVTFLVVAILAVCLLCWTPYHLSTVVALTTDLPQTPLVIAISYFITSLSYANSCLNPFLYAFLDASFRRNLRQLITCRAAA
BaF3 tox 2: reduces parental Ba/F3 viability, JAK2V617F counter-screen | shares compounds with Ba/F3 V617F tox | CellTiter-Glo luminescence; cells kept alive by added IL-3 | inhibition, % at 5.6 µM | 580 compounds, 31% hits | AID 1520;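 active = cell growth inhibition above the hit limit set in the earlier mutant JAK2 cell screen, cut at about 27% in these data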
JAK2V617F confrm: confirmation: loss of viability in JAK2V617F-dependent Ba/F3 cells; shares compounds with Ba/F3 V617F tox; Ba/F3 EpoR-JAK2V617F viability, CellTiter-Glo luminescence; inhibition, % at 5.6 µM; 580 compounds, 66% hits; AID 1521;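 active = mean inhibition above the hit cutoff derived in the earlier primary screen, cut at about 25% in these data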;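 also: higher means lower luminescence from reduced cell ATP and viability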
A number is an active result; - = inactive; . = not tested or not shown. Shown are actives, neighbours in structure and some others; about 2.6% of the full set was active somewhere.

SMILES | Ba/F3 V617F tox | IEC-6 cytotox | KLF5 inh | DNA FID counter | BaF3 parental | GPR7 antagonist | BaF3 tox 2 | JAK2V617F confrm
Cc1nc([N+](=O)[O-])c(Br)n1Cc1ccc(Cl)c(Cl)c1 | 46 | - | - | - | - | - | - | 85
CN1CCN(CC(=O)N2c3ccccc3C(C)(c3ccc(Cl)cc3)CC2(C)C)CC1 (configuration not stated) | - | - | - | - | - | - | . | .
CCOc1ccc(NC(=O)C(=O)N/N=C/c2cccnc2)cc1 | - | - | - | - | - | - | . | .
CCN(CC)S(=O)(=O)c1ccc(N/N=C(\C)c2ccncc2)nc1 | . | - | - | - | . | - | . | .
COc1ccc(C2C=C(c3ccc(Br)cc3)Nc3nc(N4C(=O)CCC4=O)nn32)cc1 (configuration not stated) | - | - | - | - | - | - | . | .
COc1ccc(-n2nnnc2SCC(=O)c2ccc(O)c(O)c2)cc1 | 52.3 | - | - | - | - | - | - | 79.2
CCS(=O)(=O)CCSc1nc(C)cc(C)c1C#N | 100 | - | - | - | - | - | - | -
Cc1ccc(NC(=O)C2=C(c3ccccc3)S(=O)(=O)CCS2(=O)=O)cc1 | 71.4 | - | - | - | - | 33.9 | 39.8 | 99.5
CNC(=O)c1nnsc1S(=O)(=O)c1ccc(Cl)cc1 | 91 | 48 | - | - | - | 26 | 68 | 98
CCOCCCNC(=O)C1CCC(CNS(=O)(=O)c2ccc(F)cc2)CC1 (configuration not stated) | - | - | - | - | - | - | . | .
COc1cc2c(cc1OC)C(C)N(C(=O)Nc1ccc(F)cc1)CC2 (configuration not stated) | . | - | - | - | . | - | . | .
O=C(O)/C=C\C(=O)Nc1ccccc1C#Cc1ccc(Br)cc1 | 36 | - | - | - | - | - | - | -
CCc1cccc(N(C(=O)c2csnn2)C(C(=O)NC(C)(C)C)c2ccncc2)c1 (configuration not stated) | - | - | - | - | - | - | . | .
COc1ccc(CN2CCC(C(=O)c3ccc(F)cc3)CC2)cc1 | . | - | - | - | . | - | . | .
O=[N+]([O-])c1cnc(Sc2ccncn2)s1 | 73 | - | - | - | - | - | 29 | 96
CCOC(=O)c1cccc(NC(=O)c2cnccn2)c1 | - | - | - | - | - | - | . | .
CC(=O)c1cccc(NC(=O)/C=C/c2ccc([N+](=O)[O-])s2)c1 | 101 | - | - | - | - | - | 106 | 100
O=[N+]([O-])/C(C=Nc1ccccc1O)=C\Nc1ccccc1O | 39 | - | - | - | - | - | - | 68
COCCNC(=S)N(CCc1c(C)[nH]c2ccc(Cl)cc12)Cc1cccs1 | - | - | - | - | - | - | . | .
O=S(=O)(CCSc1nc2ccccc2s1)c1nc2ccccc2s1 | 40 | - | - | - | - | - | 36 | 100
CCOC(=O)C(Cc1ccccc1)NC(=O)CCCC(=O)c1ccccc1 (configuration not stated) | . | - | - | - | . | - | . | .
COc1ccc(/C=C/C(=O)c2cc(F)ccc2OC(=O)c2ccccc2C)cc1OC | 38.6 | 88.5 | 67.7 | - | - | - | 28.8 | 97.3
COc1ccccc1NC(=O)NC(=O)N(C(C)C)S(C)(=O)=O | - | - | - | - | - | - | . | .
Cc1cc(C)cc(-n2nnc(C(=O)NCc3ccccc3)c2N)c1 | - | - | - | - | - | - | . | .
O=C(Nn1c(-c2ccc(F)cc2)nc2ccccc2c1=O)c1cccnc1 | 66 | - | - | - | - | - | - | -
SMILES | Ba/F3 V617F tox | IEC-6 cytotox | KLF5 inh | DNA FID counter | BaF3 parental | GPR7 antagonist | BaF3 tox 2 | JAK2V617F confrm
CCOc1ccc(Cn2c3ccc(OC)cc3c3nc4ccccc4nc32)cc1 | - | - | - | - | - | - | . | .
Cc1ccc(OCC(=O)N/N=C/c2ccc3c(c2)OCO3)cc1C | - | - | - | - | - | - | . | .
O=C(NCCCN1CCN(c2ccccc2F)CC1)C1CCC(=O)N1C1CCCC1 (configuration not stated) | - | - | - | - | - | - | . | .
COc1ccc(N(C(=O)c2ccco2)C(C(=O)NC2CCCC2)c2ccc(C)cc2)c(OC)c1 (configuration not stated) | . | - | - | - | . | - | . | .
CCOc1ccc(S(=O)(=O)Nc2ccc(C(=O)N3CCCC3)cc2)cc1 | . | - | - | - | . | - | . | .
Cc1nc2cc(-c3ccccc3)sc2c(=O)n1N | 25 | - | 65 | - | - | - | 48 | 37
O=C(CSc1nnc(-c2ccccc2)n1-c1ccc(Cl)cc1)NC1CCS(=O)(=O)C1 (configuration not stated) | - | - | - | - | - | - | . | .
COC(=O)c1[nH]c2c(c1C)C(=O)CC(c1ccc(OC)cc1)C2 (configuration not stated) | . | - | - | - | . | - | . | .
Oc1ccc(CN2CCC(Cc3ccccc3)CC2)c2cccnc12 | 83 | - | - | - | - | - | 84 | 98
CC12CN3CC(C)(CN(C1)C3c1ccc3c(c1)OCO3)C2=O (configuration not stated) | - | - | - | - | - | - | . | .
COc1ccc(N2CCc3c(C)nc4c(OC)cc(OC)cc4c32)c(OC)c1 | 48.0 | - | - | - | - | - | - | 64.3
O=C1C=CCC(/C=C/c2ccccc2)O1 (configuration not stated) | 46 | - | - | - | - | - | - | 97
CC(=O)Oc1ccc(Cl)cc1/C=C/c1cc(OC(C)=O)c2ccccc2n1 | 24 | - | - | - | - | - | 30 | 48
COc1ccc2ccccc2c1CNC(C)c1ccccc1 (configuration not stated) | . | - | - | - | . | - | . | .
Cc1[nH]c(=O)c(C(=O)/C=C/c2ccccc2F)c2c1CCCC2 | 50 | - | - | - | - | - | - | 96
CCc1nnc(NC(=O)c2ccc(Cl)nc2)s1 | - | - | - | - | - | - | . | .
Cc1ccc(C(=O)NC2(C(F)(F)F)NC(=O)N(c3ccc(Cl)cc3)C2=O)cc1 (configuration not stated) | - | - | - | - | - | - | . | .
CCc1ccc(NC(=O)c2noc3c2CCc2ccccc2-3)cc1 | 61.5 | - | - | - | - | - | - | -
Cc1cc(NCCCN2CCOCC2)n2ncc(-c3ccc(Cl)cc3)c2n1 | - | - | - | - | - | - | . | .
CN(C)CCOC(=O)C1(c2ccccc2)CCCC1 | - | - | - | - | - | - | . | .
COc1cc(N2C(=O)C=CC2=O)c(OC)cc1Cl | 32 | - | - | - | - | - | - | -
CC(=O)Nc1ccc(NC(=O)COC(=O)c2cc([N+](=O)[O-])ccc2N2CCOCC2)cc1 | . | - | - | - | . | - | . | .
Cc1cc(SCC(=O)N/N=C/c2ccc(O)c(O)c2)c(C)cc1Br | 44.2 | - | - | - | - | - | - | 85.2
CN(C)S(=O)(=O)c1ccc(-c2csc(N/N=C/c3ccc(O)cc3)n2)cc1 | 45 | - | - | - | - | - | 49 | 94
Nc1ccc(Nc2nc(-c3cc4ccccc4oc3=O)cs2)cc1 | 84 | - | - | - | - | - | 77 | 99
Cc1ccc(C)c(-c2nc3ccc(N)cc3[nH]2)c1 | 33 | - | - | - | - | - | 35 | 54
COc1ccccc1CC(=O)O/N=C(\N)Cc1cccc2ccccc12 | 34 | - | - | - | - | - | - | -
C=CCn1c(-c2ccc(N)cc2)nc2ccccc21 | - | - | - | - | - | - | . | .
O=C1c2cccnc2C(=O)N1CNc1ccc(Cl)cc1 | - | - | - | - | - | - | . | .
